Test results from the supplement of paper PMC6555819.

What was measured:
Test in all cases: PBM binding z-score (relative to random genomic background probes); higher = stronger binding; sequences stand for … in GC…GCGATTGACAGCGTAGAATGAAGG
[1] = system: FXR:RXRa (NR concentration 270 nM, RXRa partner concentration 90 nM)
Procedure, shortened: (§1)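 Custom Agilent 4×180K protein-binding microarrays carried double-stranded probes, each with a 34-nt variable region. These regions held direct-repeat seeds, single-nucleotide variants, half-site ablations and random human genomic background sequences. Ligand-free nuclear receptor dimers were incubated on the arrays for 1 h, antibodies against each partner (one per run) detected binding, and scanned fluorescence was regression-normalized. Binding z-scores take the random background probes as reference.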

[2] = system: LXRa:RXRa (NR concentration 270 nM, RXRa partner concentration 90 nM)
Procedure, shortened: as §1

[3] = system: LXRa homodimer (NR concentration 270 nM)
Procedure, shortened: as §1

[4] = system: LXRb:RXRa (NR concentration 270 nM, RXRa partner concentration 90 nM)
Procedure, shortened: as §1

[5] = system: LXRb homodimer (NR concentration 270 nM)
Procedure, shortened: as §1

[6] = system: PPARa:RXRa (NR concentration 270 nM, RXRa partner concentration 90 nM)
Procedure, shortened: as §1

[7] = system: PPARg:RXRa (NR concentration 180 nM, RXRa partner concentration 90 nM)
Procedure, shortened: as §1

[8] = system: PPARg:RXRa 270nM:90nM, anti-RXR (NR concentration 270 nM, RXRa partner concentration 90 nM)
Procedure, shortened: as §1

[9] = system: PPARg:RXRa 30nM:10nM, anti-RXR (NR concentration 30 nM, RXRa partner concentration 10 nM)
Procedure, shortened: as §1

[10] = system: PPARg:RXRa 90nM:30nM, anti-RXR (NR concentration 90 nM, RXRa partner concentration 30 nM)
Procedure, shortened: as §1

[11] = system: PPARg:RXRa DBDmut IVT, anti-RXR (DBD mutation: RXRa K156A/R161A, NR concentration 270 nM, RXRa partner concentration 90 nM)
Procedure, shortened: as §1

[12] = system: PPARg:RXRa IVT, anti-PPARg (NR concentration 270 nM, RXRa partner concentration 90 nM)
Procedure, shortened: as §1

[13] = system: PPARg DBDmut:RXRa IVT, anti-PPARg (DBD mutation: PPARg1 K132A/R137A, NR concentration 270 nM, RXRa partner concentration 90 nM)
Procedure, shortened: as §1

[14] = system: PPARg DBDmut IVT, anti-PPARg (DBD mutation: PPARg1 K132A/R137A, NR concentration 270 nM)
Procedure, shortened: as §1

[15] = system: PPARg homodimer (NR concentration 180 nM)
Procedure, shortened: as §1

[16] = system: PXR:RXRa (NR concentration 270 nM, RXRa partner concentration 90 nM)
Procedure, shortened: as §1

[17] = system: PXR homodimer (NR concentration 270 nM)
Procedure, shortened: as §1

[18] = system: RARa:RXR (NR concentration 270 nM, RXRa partner concentration 90 nM)
Procedure, shortened: as §1

[19] = system: RARa homodimer (NR concentration 270 nM)
Procedure, shortened: as §1

[20] = system: RARb:RXRa (NR concentration 270 nM, RXRa partner concentration 90 nM)
Procedure, shortened: as §1

Sequence	PBM binding z-score [1]	PBM binding z-score [2]	PBM binding z-score [3]	PBM binding z-score [4]	PBM binding z-score [5]	PBM binding z-score [6]	PBM binding z-score [7]	PBM binding z-score [8]	PBM binding z-score [9]	PBM binding z-score [10]	PBM binding z-score [11]	PBM binding z-score [12]	PBM binding z-score [13]	PBM binding z-score [14]	PBM binding z-score [15]	PBM binding z-score [16]	PBM binding z-score [17]	PBM binding z-score [18]	PBM binding z-score [19]	PBM binding z-score [20]
TCGAGTAGGTTAGGGGCATACAGAATGGCGTCGA	0.679	0.555	-0.335	0.825	-0.198	1.39	1.04	1.65	1.4	1.6	1.98	1.38	0.000515	-1.13	0.459	0.501	0.171	0.678	-0.124	1.06
CAGACTAGGTCAAGAGGTCAAAGTCCGCTTCCCG	7.03	6.1	5.88	5.69	1.64	6.29	8.59	7.74	5.99	7.54	7.08	7.26	0.894	0.414	5.61	6.21	1.93	7.55	0.913	5.39
GCTATTAGTTGAAAGGGCAACCGTATGATTCTCG	0.693	0.878	0.327	1.1	-0.2	2.2	2.64	4.69	2.25	4.37	0.503	1.17	0.375	0.271	1.91	1	0.322	1.49	0.819	2.11
CCGCCTGGGGCAAGGTTACCATAACGCACAGCCA	0.284	0.783	-0.315	0.56	-1.07	1.21	0.654	0.637	-0.339	0.253	-0.567	0.525	-0.637	-1.46	0.471	0.34	-0.119	0.916	-0.239	1.61
CTCGAAAGGTCGGTTGATGTGAGTATACGGATAA	1.88	1.52	-0.145	1.45	0.455	2.31	0.418	0.917	0.204	0.223	0.122	0.641	0.802	0.00433	1.37	1.07	0.216	1.41	0.252	2.86
CCACACAGGTGAAAGGTAACTCAGTCTGGTACGC	1.02	1.03	0.186	1.15	-0.0183	3.42	5.45	5.54	3.68	5.21	2.15	3.2	0.0609	0.1	1.3	1.22	0.292	1.76	0.461	1.38
ATCGAAAGGTCGACGACGTGAGTATACACCGTTT	3.9	3.08	-0.00126	2.61	0.501	4.21	2.29	2.7	0.988	1.77	0.416	1.22	1.4	1.43	1.37	2.32	-0.182	3.07	0.0928	3.72
CCGACTGGGGCAGAAAGGATACCATACCATCCGG	-0.81	-0.88	-0.438	-0.926	-1.2	-0.597	0.937	-0.0255	-0.593	-0.344	0.646	0.728	-0.578	-1.57	-0.142	-0.951	-0.394	-1.06	-0.437	0.0733
ACTAGCAGGTCAAGTTTGGGTCACTCAAACAAAG	5.89	4.79	1.41	3.88	1.28	4.83	4.43	4.76	1.27	3.41	4.12	4.73	0.847	0.843	3.76	4.22	0.228	5.89	0.164	4.61
TCTGCTAGGTCAGTAGGTCAGCTAACGAGCTGCC	1.81	1.55	0.12	1.18	-0.0966	3.55	4.84	5	2.51	4.29	4.75	6.23	0.586	0.0507	0.729	1.3	-0.386	2.58	-1.38	3.79
TCTTATAGATCAAAGGTTAAGAAAGCCGAAGCCT	2.06	2.39	0.368	2.31	-0.12	4.55	7.79	7.92	7.61	9.15	2.07	3.14	0.659	0.755	2.4	2.41	0.154	3.82	0.262	2.06
ACTCGGAAGACAAAGGTCAGAGCTACGCCAGTGA	3.29	3.7	1.47	3.28	0.387	4.48	4.43	4.75	2.83	4.83	0.385	1.77	0.488	-0.549	2.44	3.25	0.247	3.84	0.864	4.07
TGTCAAAGTTTAAAGGTAACGTAAGTATCCACAC	1.49	1.72	0.175	1.29	-0.187	2.79	4.23	4.3	1.98	3.41	-0.319	2.73	0.942	1.54	0.899	1.7	0.39	2.12	0.576	2.46
GATAGAGGGTCAGCTAGAGGCCAGAGTATGGAAA	3.79	2.41	-0.113	2.02	-0.604	3.92	2.36	2.57	0.476	1.54	1.62	2.24	-0.25	-0.22	1.64	2.44	-0.0848	3.7	0.224	3.85
CCGACCGGGGCAAAGGTTACCATACTCAGTACGA	2.32	2.1	0.433	2.47	-1.02	4.89	8.71	7.68	6.28	7.92	0.771	3.62	-1.08	-1.57	1.59	2.84	-0.256	4.81	-0.0897	2.66
TCTTGTAGATCAATAGAGGTTAAGTAAGTGCGCT	1.18	3.63	0.745	1.96	-0.0782	2.03	0.0612	1.68	2.63	2.16	1.78	1.22	0.705	0.692	0.3	3.96	0.52	2	0.239	0.993
TCTCGGAGTACACGAAGGTCAGAGCTTTCCAGAG	0.57	0.884	-0.152	1.09	-1.07	1.84	0.351	1.35	1.91	1.7	1.19	0.734	-1.26	-1.48	1.11	2.01	0.814	2	-0.696	2.58
GGAACGACGGCAAGTTGATAGCAGAGTTTGATGG	-0.255	-0.528	-0.627	-0.839	-0.999	-0.669	0.538	-0.859	-0.288	-0.679	-0.476	-0.312	-0.309	-0.721	-0.705	-0.547	0.0619	-0.23	-0.783	-0.715
AGTACAGGGTCACTAGGCCAGAGTAGGTACGAAT	5.64	3.74	-0.159	3.25	0.166	5.73	7.54	6.4	2.95	5.23	3.37	5.52	0.92	0.785	2.13	3.07	0.0901	4.21	0.585	4.23
CCGACTGGGGGAGAAAGGTTACCATACCATCCGG	1.31	1.61	0.182	2.9	4.09	3.66	3.97	6.01	4.46	6.42	1.08	2.68	1.16	2.68	1.76	2	0.501	2.74	0.727	1.68
TATACAGGGTCATAGGCCAGAGTACGAATGTCGA	6.89	6	1.98	4.45	1.7	5.81	7.21	6.45	3.76	5.8	2.32	4.47	2.52	2.28	2.09	4	0.517	5.18	1.43	4.25
ATACCAAGGTGATCTTGAGGTCGTTGATACTAAC	2.36	2.49	1.86	1.92	0.411	1.91	0.527	0.843	-0.161	0.624	0.853	1.45	0.8	0.628	1.02	3.3	2.03	2.54	0.867	1.71
CGTCAAAGTTCAACTAAGGTAACGCAAAGCACGC	7.01	6.31	4.34	4.15	1.94	5.28	5.24	5.67	2.5	4.74	0.641	2.32	0.717	0.408	3.08	5.42	3.81	4.22	1.83	5.15
TCTTGTAGATCAACAGGAGATTAAGAAAGATCGA	-0.494	-0.198	-0.713	-0.321	-0.695	0.133	0.237	0.964	2.14	1.68	1.37	0.548	1.52	0.865	-0.322	-0.306	-0.21	-0.526	-0.298	-0.393
AGTCAAAGTTCACTAGGTAACCTAAGATTCAGCT	5.37	5.38	3.76	3.3	1.13	4.71	7.18	6.5	4	5.96	3.06	5.17	0.689	0.943	2.98	4.37	4.07	3.78	1.73	4.7
CCTACTGGGCCAAGGCCATTGATCAGTCAAAGCA	-0.412	-0.51	-0.664	-0.606	-0.891	-0.0978	0.449	0.724	-0.7	-0.174	2.95	2.89	-0.753	-1.61	0.0949	-0.456	-0.233	-0.557	-0.85	0.554
ATCGAAAGGTCGAGGTGATTATAGAGAAAGGGAA	4.57	3.62	0.192	2.64	0.41	4.56	3.24	3.59	1.31	2.75	0.469	2.16	1.08	1.21	1.85	2.51	0.0251	3	0.473	4.2
AGTACAGGGTCATCGTAGGCCAGAGTACGCACAG	7.3	5.7	0.868	4.07	1.05	5.87	6.41	5.7	2.18	4.41	1.41	3.74	2.14	0.916	3.28	4.88	0.894	5.21	0.349	4.46
